Values joined by “and” are separate entries in the source; they are usually repeats but may differ in a detail not shown here. Equal values may be shown once. About 2,000 (36%) of roughly 5,500 compounds were called active. Not shown: some 18% with an inconclusive outcome. Cut-off read from the data, not from the text of the source: active = normalized growth mostly below about 0.91 (no sharp cut-off); inconclusive = no clear call, values can overlap the other calls; inactive = mostly above about 0.92. The list shows a part of the results.
Test: chemical genetic growth profiling, strain panel (AID 1159580);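 note: tested at 20 µM; growth read once vehicle control cultures reached saturation at 30 °C; 1 = growth at the plate median or of vehicle wells; lower values mean less growth of the strain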
Conditions: S. cerevisiae deletion strains, growth OD

Measured: normalized growth

Cc1cc(CC(=O)O)n(C)c1C(=O)c1ccc(Cl)cc1
inactive: locus YAL013W, strain DEP1, stronger effect = lower value 1 | locus YAL021C, strain ccr4, stronger effect = lower value 1 | locus YAL026C, strain drs2, stronger effect = lower value 1.04 | locus YAL030W, strain snc1, stronger effect = lower value 1.01 | locus YBL061C, strain skt5, stronger effect = lower value 1.04 | locus YBR009C, strain hhf1, stronger effect = lower value 0.999 | locus YBR021W, strain FUR4, stronger effect = lower value 0.979 | locus YBR023C, strain chs3, stronger effect = lower value 1.03 | locus YBR171W, strain sec66, stronger effect = lower value 1.04 | locus YBR229C, strain ROT2, stronger effect = lower value 0.997 | locus YBR231C, strain swc5, stronger effect = lower value 1.02 | locus YBR279W, strain paf1, stronger effect = lower value 1.02 | locus YCL011C, strain gbp2, stronger effect = lower value 1.03 | locus YCL016C, strain dcc1, stronger effect = lower value 1.04 | locus YCL029C, strain bik1, stronger effect = lower value 1.02 | locus YCL061C, strain MRC1, stronger effect = lower value 1.03 | locus YCL069W, strain vba3, stronger effect = lower value 1.04 | locus YCR088W, strain abp1, stronger effect = lower value 1.03 | locus YDL005C, strain med2, stronger effect = lower value 1.02 | locus YDL035C, strain GPR1, stronger effect = lower value 0.989 | locus YDL040C, strain nat1, stronger effect = lower value 1.02 | locus YDL074C, strain BRE1, stronger effect = lower value 0.978 | locus YDL101C, strain DUN1, stronger effect = lower value 1 | locus YDL134C, strain PPH21, stronger effect = lower value 1 | locus YDL185W, strain tfp1, stronger effect = lower value 0.997 | locus YDL192W, strain arf1, stronger effect = lower value 1.01 | locus YDR001C, strain nth1, stronger effect = lower value 1.02 | locus YDR069C, strain doa4, stronger effect = lower value 1.01 | locus YDR101C, strain arx1, stronger effect = lower value 1.01 | locus YDR137W, strain rgp1, stronger effect = lower value 1.04 | locus YDR150W, strain NUM1, stronger effect = lower value 0.998 | locus YDR159W, strain sac3, stronger effect = lower value 1.02 | locus YDR162C, strain NBP2, stronger effect = lower value 0.997 | locus YDR195W, strain ref2 1.02 | locus YDR297W, strain sur2, stronger effect = lower value 1.03 | locus YDR318W, strain mcm21, stronger effect = lower value 1 | locus YDR334W, strain swr1, stronger effect = lower value 1.03 | locus YDR335W, strain msn5, stronger effect = lower value 1.03 | locus YDR388W, stronger effect = lower value 0.998 | locus YDR392W, strain spt3, stronger effect = lower value 1.02 | locus YDR502C, strain sam2, stronger effect = lower value 0.995 | locus YEL003W, strain gim4, stronger effect = lower value 1.02 | locus YEL037C, strain rad23, stronger effect = lower value 1.02 | locus YEL061C, strain CIN8 (second series), stronger effect = lower value 1.03 | locus YEL061C, strain CIN8, stronger effect = lower value 1 | locus YER015W, strain faa2, stronger effect = lower value 1.03 | locus YER016W, strain bim1, stronger effect = lower value 1.04 | locus YER110C, stronger effect = lower value 1 | locus YER111C, strain swi4, stronger effect = lower value 1.02 | locus YER155C, strain BEM2 (second series), stronger effect = lower value 1.01 | locus YER155C, strain BEM2, stronger effect = lower value 0.982 | locus YER167W, strain BCK2, stronger effect = lower value 0.992 | locus YFR010W, strain ubp6, stronger effect = lower value 1.01 | locus YGL078C, strain dbp3, stronger effect = lower value 1 | locus YGL086W, strain mad1, stronger effect = lower value 0.998 | locus YGL167C, strain pmr1, stronger effect = lower value 1.02 | locus YGL173C, strain kem1, stronger effect = lower value 1.02 | locus YGL227W, strain vid30, stronger effect = lower value 1.02 | locus YGL240W, strain doc1, stronger effect = lower value 1 | locus YGL248W, strain PDE1, stronger effect = lower value 0.998 | locus YGL253W, strain hxk2, stronger effect = lower value 1.04 | locus YGR078C, strain PAC10, stronger effect = lower value 0.988 | locus YGR135W, strain pre9, stronger effect = lower value 0.988 | locus YGR229C, strain SMI1, stronger effect = lower value 0.998 | locus YGR252W, strain gcn5, stronger effect = lower value 0.945 | locus YHR013C, strain ard1, stronger effect = lower value 1.05 | locus YHR027C, strain rpn1, stronger effect = lower value 1.02 | locus YHR030C, strain SLT2, stronger effect = lower value 1 and 1.02 | locus YHR079C, strain IRE1 (second series), stronger effect = lower value 1 | locus YHR079C, strain IRE1, stronger effect = lower value 1.02 | locus YHR094C, strain hxt1, stronger effect = lower value 1 | locus YHR129C, strain ARP1, stronger effect = lower value 0.998 | locus YHR142W, strain chs7, stronger effect = lower value 1.05 | locus YHR200W, strain rpn10, stronger effect = lower value 1.01 | locus YIL066C, strain RNR3, stronger effect = lower value 0.994 | locus YIL073C, strain SPO22, stronger effect = lower value 1.02 | locus YIL125W, strain kgd1, stronger effect = lower value 1.01 | locus YIR030C, strain dcg1, stronger effect = lower value 1.01 | locus YJL092W, strain hpr5, stronger effect = lower value 1.03 | locus YJL095W, strain BCK1 (second series), stronger effect = lower value 1.03 | locus YJL095W, strain BCK1, stronger effect = lower value 0.959 and 1.01 | locus YJL115W, strain asf1, stronger effect = lower value 1.01 | locus YJL129C, strain trk1, stronger effect = lower value 1.06 | locus YJL134W, strain LCB3, stronger effect = lower value 1 | locus YJL154C, strain vps35, stronger effect = lower value 1.02 | locus YJL164C, strain tpk1, stronger effect = lower value 1.02 | locus YJL166W, strain qcr8, stronger effect = lower value 1.03 | locus YJL168C, strain set2, stronger effect = lower value 1.01 | locus YJL187C, strain SWE1 (second series), stronger effect = lower value 0.998 | locus YJL187C, strain SWE1, stronger effect = lower value 1.01 | locus YJR043C, strain POL32, stronger effect = lower value 0.997 | locus YJR066W, strain TOR1, stronger effect = lower value 0.954
